This is an account of results in PubChem BioAssay (NCATS).

Each structure is given as a SMILES string. Values joined by “and” are separate entries in the source; they are usually repeats but may differ in a detail not shown here. Identical values can stand only once. Unmarked numbers belong to inactive results. Records with an inconclusive call do not appear. Active and inactive are the calls of the source. Unless noted, the call rests on the fitted dose curve. Some results are limits rather than exact numbers.

Sequence of Glucocorticoid receptor (Homo sapiens) (P04150 whole entry, looked up): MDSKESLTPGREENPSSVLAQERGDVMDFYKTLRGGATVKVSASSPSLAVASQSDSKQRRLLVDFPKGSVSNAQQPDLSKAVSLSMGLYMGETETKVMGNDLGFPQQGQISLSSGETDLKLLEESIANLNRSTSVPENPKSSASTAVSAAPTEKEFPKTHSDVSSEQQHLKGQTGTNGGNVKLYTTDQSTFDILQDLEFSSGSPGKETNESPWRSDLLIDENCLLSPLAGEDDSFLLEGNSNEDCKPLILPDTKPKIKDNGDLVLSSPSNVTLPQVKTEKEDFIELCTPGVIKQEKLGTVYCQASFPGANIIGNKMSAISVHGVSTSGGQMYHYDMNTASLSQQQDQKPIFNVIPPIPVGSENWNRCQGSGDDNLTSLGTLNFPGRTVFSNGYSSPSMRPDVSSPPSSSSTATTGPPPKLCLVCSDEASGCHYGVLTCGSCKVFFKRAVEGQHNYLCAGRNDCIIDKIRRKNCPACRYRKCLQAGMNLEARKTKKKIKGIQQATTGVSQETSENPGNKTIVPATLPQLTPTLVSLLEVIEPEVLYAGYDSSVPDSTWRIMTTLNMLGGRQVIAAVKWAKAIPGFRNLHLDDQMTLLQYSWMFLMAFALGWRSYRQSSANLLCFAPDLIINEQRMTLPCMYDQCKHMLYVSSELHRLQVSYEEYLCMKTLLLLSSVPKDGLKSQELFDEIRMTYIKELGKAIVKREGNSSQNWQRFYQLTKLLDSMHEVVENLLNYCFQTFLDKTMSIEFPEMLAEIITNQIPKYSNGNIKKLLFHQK
Sequence of Cytochrome P450 1A2 (Homo sapiens) (P05177 whole entry, looked up): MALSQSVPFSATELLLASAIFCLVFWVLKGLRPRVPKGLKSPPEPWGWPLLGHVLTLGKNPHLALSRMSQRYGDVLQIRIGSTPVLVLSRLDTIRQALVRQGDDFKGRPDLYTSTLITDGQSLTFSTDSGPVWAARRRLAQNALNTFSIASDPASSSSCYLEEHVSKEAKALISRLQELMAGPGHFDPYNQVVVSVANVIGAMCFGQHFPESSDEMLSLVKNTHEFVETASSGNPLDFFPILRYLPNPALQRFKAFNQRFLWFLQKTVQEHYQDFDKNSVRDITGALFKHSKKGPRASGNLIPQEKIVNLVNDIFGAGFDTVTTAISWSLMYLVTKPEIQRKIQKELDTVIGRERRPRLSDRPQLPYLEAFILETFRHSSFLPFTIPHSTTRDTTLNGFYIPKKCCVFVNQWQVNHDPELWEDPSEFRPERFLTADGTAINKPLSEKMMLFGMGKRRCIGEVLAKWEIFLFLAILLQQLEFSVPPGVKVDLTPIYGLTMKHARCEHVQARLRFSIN

One test deals with Cytochrome P450 1A2 (Homo sapiens) (UniProt P05177). Kind of test: p450-cyp1a2 (AID 410). Further: potency means the concentration at half of the fitted maximal effect.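 On activity change, negative = inhibition: -100% = full effect of reference inhibitor.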 As to conditions: recombinant CYP1A2, luciferin-ME demethylation, luminescence; series mostly up to 57 µM; activity change, negative = inhibition: at the top concentration. An outline of the steps:
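Inhibition was calculated relative to 57 uM furafylline (full inhibition). The reaction used human CYP1A2 at 20nM with Luciferin-ME at its Km, 100uM, driven by an NADPH-regenerating system for 60 min at room temperature.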
For the molecule `O=c1[nH]c2ccccc2n1C1CCN(CCCC(c2ccc(F)cc2)c2ccc(F)cc2)CC1`, the Potency was 20 µM (active) and 31.6 µM (active).

Consider `COC1(CS(=O)c2ccccc2)CCN(CCc2c[nH]c3ccc(F)cc23)CC1` (centres undefined), for which the “activity change, negative = inhibition” value is -12.4%.

With `C#CCN(C)[C@H](C)Cc1ccccc1`, the Potency was 12.6 µM (active).

For the molecule `NP(N)(=O)NC(=O)c1ccc(F)cc1`, the “activity change, negative = inhibition” value was -12%.

Test system in a further test: not listed separately
Kind of test: Cell Viability - BJ (AID 421).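 Further: potency means the concentration at half of the fitted maximal effect; cells exposed to compound for 40 hours at 37 °C before readout.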 The note with it: BJ fibroblast viability, qHTS. An outline of the steps: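 Cytotoxicity as drop in intracellular ATP (CellTiter-Glo, 20 min RT) after 40 hr compound exposure of BJ fibroblasts at 37 °C. Titrations scaled between DMSO and 100 uM tamoxifen, Hill-fitted for AC50.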
`N[C@@H](Cc1ccc(N(CCCl)CCCl)cc1)C(=O)O`: the Potency is greater than 92 µM.

As for `CCCC(C)(COC(N)=O)COC(=O)NC(C)C` (centres undefined), the Potency is greater than 92 µM.

With `c1ccc2c(c1)Nc1ccccc1S2`, the Potency was greater than 92 µM.

Take `CCOP(=S)(OCC)Oc1cc(C)nc(C(C)C)n1`: the Potency is greater than 92 µM.

Consider `Oc1ccc(Cl)cc1Cc1ccccc1`, for which the Potency was greater than 92 µM.

`Oc1ccccc1-c1ccccc1`: the Potency was greater than 92 µM.

With `NCC(O)c1ccc(O)cc1` (centres undefined), the Potency is greater than 92 µM.

Turning to `OCCOc1ccccc1`, the Potency is greater than 92 µM.

Test system in a further test: not listed separately
Briefly: Cell Viability - Hek293 (AID 427;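 active means compounds whose dose-response curve shows a full or clear partial loss of cell viability, called from curve shape rather than a numeric limit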;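 further: potency means the concentration at half of the fitted maximal effect; cells exposed to compound for 40 hours at 37 °C before reading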). The note with it: qHTS. An outline of the steps:
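Luminescent ATP content (CellTiter-Glo, 20 min at room temperature) was measured after a 40 hr, 37 °C compound exposure of HEK293 cells. AC50 values came from Hill-equation fits of qHTS concentration-response data normalized to DMSO and 100 uM tamoxifen.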
Take `CCCC(C)(COC(N)=O)COC(=O)NC(C)C` (centres undefined): the Potency was greater than 92 µM.

With `c1ccc2c(c1)Nc1ccccc1S2`, the Potency was greater than 92 µM.

As for `CCOP(=S)(OCC)Oc1cc(C)nc(C(C)C)n1`, the Potency is greater than 92 µM.

`Oc1ccc(Cl)cc1Cc1ccccc1`: the Potency was greater than 92 µM.

For the molecule `Oc1ccccc1-c1ccccc1`, the Potency is greater than 92 µM.

Regarding `NCC(O)c1ccc(O)cc1` (centres undefined), the Potency was greater than 92 µM.

Regarding `OCCOc1ccccc1`, the Potency was greater than 92 µM.

Test system in another test: not listed separately
Briefly: Cell Viability - HepG2 (AID 433).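 Further: potency means the concentration at half of the fitted maximal effect; potency for ATP loss meaning cytotoxicity.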 As to conditions: qHTS. The essentials:
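Cytotoxicity is scored as loss of intracellular ATP in HepG2 cells exposed to compounds for 40 h. Concentration-response curves, normalized to DMSO and 100 uM tamoxifen, give AC50 values.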
For `CCCC(C)(COC(N)=O)COC(=O)NC(C)C` (centres undefined), the Potency was greater than 92 µM.

`c1ccc2c(c1)Nc1ccccc1S2`: the Potency was greater than 92 µM.

Consider `CCOP(=S)(OCC)Oc1cc(C)nc(C(C)C)n1`, for which the Potency is greater than 92 µM.

`Oc1ccc(Cl)cc1Cc1ccccc1`: the Potency is greater than 92 µM.

Consider `Oc1ccccc1-c1ccccc1`, for which the Potency was greater than 92 µM.

In the case of `C[C@]12C/C(=C/O)C(=O)C[C@@H]1CC[C@@H]1[C@@H]2CC[C@@]2(C)[C@H]1CC[C@]2(C)O`, the Potency is greater than 92 µM.

Take `NCC(O)c1ccc(O)cc1` (centres undefined): the Potency is greater than 92 µM.

Regarding `OCCOc1ccccc1`, the Potency was greater than 92 µM.

Test system in the next test: not listed separately
Kind of test: Cell Viability - SK-N-SH (AID 435).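 Further: potency means the concentration at half of the fitted maximal effect; compound exposure lasted 40 h at 37 °C.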 The note with it: SK-N-SH neuroblastoma cell viability qHTS. An outline of the steps: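 Cells seeded at 1500 per well and incubated 5 hr at 37 °C. Compound added, then 40 hr at 37 °C. CellTiter-Glo added, 20 min at room temperature, luminescence read.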
Regarding `CCCC(C)(COC(N)=O)COC(=O)NC(C)C` (centres undefined), the Potency is greater than 92 µM.

For `c1ccc2c(c1)Nc1ccccc1S2`, the Potency was greater than 92 µM.

Consider `CCOP(=S)(OCC)Oc1cc(C)nc(C(C)C)n1`, for which the Potency is greater than 92 µM.

Take `Oc1ccc(Cl)cc1Cc1ccccc1`: the Potency was greater than 92 µM.

As to `Oc1ccccc1-c1ccccc1`, the Potency is greater than 92 µM.

With `NCC(O)c1ccc(O)cc1` (centres undefined), the Potency is greater than 92 µM.

For `OCCOc1ccccc1`, the Potency is greater than 92 µM.

Test system in another test: not listed separately
Kind of test: NFAT Signaling Pathway (AID 444; active means well fitted curve in either direction with a large enough effect, not every such curve was filed as active;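 further: carbachol stimulus at about its EC50 of 1 µM final; on the % scale 0 is the no-effect control and ±100 the full control effect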). As to conditions: Jurkat NFAT-bla M1, carbachol, beta-lactamase ratio, 5 h; at 17.2 µM (top of the series). An outline of the steps: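 Read-out: CCF4 FRET ratio (460 nm/530 nm) after 1 h RT dye loading, used for %activity and AC50 from titration series. Cells: Jurkat NFAT-β-lactamase/M1 line, treated with compound plus 1 uM carbachol for 5 h, 37 °C.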
As for `CC[N+]1(C)CCCC(OC(=O)C(O)(c2ccccc2)c2ccccc2)C1` (centres undefined), the activity change, negative = inhibition was -75.8% (active).

As for `CCCC(C)(COC(N)=O)COC(=O)NC(C)C` (centres undefined), the activity change, negative = inhibition was -6.68%.

As to `O=P1(NCCCl)OCCCN1CCCl` (centres undefined), the activity change, negative = inhibition was -9.45%.

Test system in the next test: not listed separately
Kind of test: Stat Signaling Pathway (AID 446; active means well fitted curve in either direction with a large enough effect, not every such curve was filed as active;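 further: ME-180 cervical cancer cells given 40 pM IL-6 alongside compound; SIE-controlled beta-lactamase reporter measured as 460/530 nm FRET emission ratio; on the % scale 0 is the no-effect control and ±100 the full control effect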). The note with it: ME-180 SIE beta-lactamase reporter, IL-6 stimulated, 5 h; at 17.2 µM (top of the series). The essentials:
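Reporter line: ME-180 cervical carcinoma, SIE-beta-lactamase. Treatment: compound with 40 pM IL-6, 5 hrs, 37 C, in low-serum OPTI-MEM with 10 mM HEPES pH 7.3. Detection: 460/530 nm fluorescence.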
As for `Fc1ccc(C(OCCN2CCN(CCCc3ccccc3)CC2)c2ccc(F)cc2)cc1`, the activity, negative = inhibition is -6.45%.

For the molecule `CC(CCc1ccccc1)NC(C)C(O)c1ccc(O)cc1` (centres undefined), the activity, negative = inhibition is 22.4%.

Take `CC[N+]1(C)CCCC(OC(=O)C(O)(c2ccccc2)c2ccccc2)C1` (centres undefined): the activity, negative = inhibition is -1.5%.

Turning to `CCCC(C)(COC(N)=O)COC(=O)NC(C)C` (centres undefined), the activity, negative = inhibition is 5.53%.

For the molecule `CCC(COC(=O)c1cc(OC)c(OC)c(OC)c1)(c1ccccc1)N(C)C` (centres undefined), the activity, negative = inhibition was -7.98%.

As for `c1ccc2c(c1)OCC(C1=NCCN1)O2` (centres undefined), the activity, negative = inhibition was -5.78%.

For the molecule `Clc1ccc(COC(Cn2ccnc2)c2ccc(Cl)cc2Cl)cc1` (centres undefined), the activity, negative = inhibition was -23%.

As to `O=P1(NCCCl)OCCCN1CCCl` (centres undefined), the activity, negative = inhibition is -3.9%.

As for `CN(C)[C@@H]1C(=O)C(C(N)=O)=C(O)[C@@]2(O)C(=O)C3=C(O)c4c(O)cccc4[C@@](C)(O)[C@H]3C[C@@H]12`, the activity, negative = inhibition was -6.17%.

The test is the same for the next values; noted with them: ME-180 (cervical carcinoma) SIE beta-lactamase reporter, IL-6 stimulated, 5 h; at 38 µM (top of the series).
On to `Fc1ccc(C(OCCN2CCN(CCCc3ccccc3)CC2)c2ccc(F)cc2)cc1`, for which the activity, negative = inhibition is -18.6%.

Consider `Cc1ncc(CNC(=O)N(CCCl)N=O)c(N)n1`, for which the activity, negative = inhibition is -6.98%.

In the case of `CCN(CC)C(=O)N[C@@H]1C=C2c3cccc4[nH]cc(c34)C[C@@H]2N(C)C1`, the activity, negative = inhibition is 4.62%.

The next test has as its target Glucocorticoid receptor (Homo sapiens) (UniProt P04150). Kind of test: GR-GFP Redistribution (AID 450;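 active means compounds whose dose series gives a full or clear partial fitted curve of increased nuclear translocation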; further: potency means the concentration at half of the fitted maximal effect). As to conditions: U2OS GR-GFP nuclear translocation, laser cytometry, 2 h.
On to `Fc1ccc(C(OCCN2CCN(CCCc3ccccc3)CC2)c2ccc(F)cc2)cc1`, for which the Potency was > 46 µM and > 20.6 µM.

As to `CC(CCc1ccccc1)NC(C)C(O)c1ccc(O)cc1` (centres undefined), the Potency is greater than 20.6 µM.

Consider `Cc1ncc(CNC(=O)N(CCCl)N=O)c(N)n1`, for which the Potency is greater than 46 µM.

In the case of `CC[N+]1(C)CCCC(OC(=O)C(O)(c2ccccc2)c2ccccc2)C1` (centres undefined), the Potency is greater than 20.6 µM.

Turning to `O=c1[nH]c2ccccc2n1C1CCN(CCCC(c2ccc(F)cc2)c2ccc(F)cc2)CC1`, the Potency was > 46 µM and > 20.6 µM.

In the case of `COC1(CS(=O)c2ccccc2)CCN(CCc2c[nH]c3ccc(F)cc23)CC1` (centres undefined), the Potency is greater than 46 µM.

For `c1ccc2c(c1)OCC(C1=NCCN1)O2` (centres undefined), the Potency was greater than 20.6 µM.

Regarding `CCN(CC)C(=O)N[C@@H]1C=C2c3cccc4[nH]cc(c34)C[C@@H]2N(C)C1`, the Potency was greater than 46 µM.

Take `CN(C)CCN(C)CCc1ccc(Cl)c(Cl)c1`: the Potency was greater than 46 µM.

Regarding `C#CCN(C)[C@H](C)Cc1ccccc1`, the Potency is greater than 46 µM.

For the molecule `NP(N)(=O)NC(=O)c1ccc(F)cc1`, the Potency was greater than 46 µM.

For `Clc1ccc(COC(Cn2ccnc2)c2ccc(Cl)cc2Cl)cc1` (centres undefined), the Potency is greater than 20.6 µM.

Take `O=P1(NCCCl)OCCCN1CCCl` (centres undefined): the Potency is greater than 20.6 µM.

`C=C(C)[C@H]1Cc2c(ccc3c2O[C@@H]2COc4cc(OC)c(OC)cc4[C@@H]2C3=O)O1`: the Potency was greater than 46 µM.

For `CN(C)[C@@H]1C(=O)C(C(N)=O)=C(O)[C@@]2(O)C(=O)C3=C(O)c4c(O)cccc4[C@@](C)(O)[C@H]3C[C@@H]12`, the Potency was greater than 20.6 µM.
